This is a sample that favours compounds with a hit; in the whole collection about 1.9% have one here.
IMPase Li inh: qHTS Assay for Identifying the Cell-Membrane Permeable IMPase Inhibitors: Potentiation with Lithium; 0.35% of 210,000 active; Potency, µM (titrated, usually from 59.4 µM), for the others: at the top dose activity, negative = IMPase inhibition, actives largely listed as inhibitors; CHO-M1 cells, IP1 TR-FRET (IP-One), carbachol + lithium;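 also: IP1 builds up when IMPase is blocked and the TR-FRET signal falls; plate controls were basal vehicle for no effect and high inhibitor control for full effect; nearly all actives have a fitted effect of over 50% in size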
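Readout is a homogeneous TR-FRET IP1 immunoassay (Ex 320, Em 665 and 620), where raised cytosolic IP1 lowers signal. Cells were CHO-M1 treated 30 min at 37C with test compounds plus a little lithium; AC50 values came from Hill-equation fitting.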
HTT ATP protect: qHTS Multiplex Assay to Identify Dual Action Probes in a Cell Model of Huntington: Cytoprotection (ATP). PC12 HTT-Q103 induced, cytoprotection, ATP luminescence, 40 h. Potency, µM (doses to about 56.4 µM), without a hit: cytoprotection (ATP increase), most hits filed as activators. 0.14% of 230,000 active. AID 1471, 2008; also: % of control where 0% means no effect; nearly all actives have a fitted effect of over 45% in size
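Rat PC12, Q103 Htt exon1-GFP fusion, ecdysone promoter; tebufenozide inducer 100 nM final; compound titration; qHTS, 1500 cells/well; ATPlite luminescent read.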
HTT aggregate: qHTS Multiplex Assay to Identify Dual Action Probes in a Cell Model of Huntington: Aggregate Formation (GFP). 1.1% of 220,000 active. Potency, µM (series often up to 46.1 µM), inactives show top-dose activity change, negative = inhibition, hits mostly inhibitors. PC12 HttQ103-GFP aggregates, Acumen cytometry, 40 h; also: % is scaled to controls: 0 for no effect and ±100 for the full control effect; nearly all actives have a fitted effect of over 60% in size
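Huntingtin Q103 exon 1–GFP aggregates in induced PC12 cells (100 nM tebufenozide) were quantified by cytometry from lysates, with compounds dosed in titration.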
NPSR antag: qHTS Assay for Antagonists of the Neuropeptide S Receptor: cAMP Signal Transduction; Potency, µM (series often up to 38.3 µM), without a hit: top-dose activity change, negative = inhibition, most hits filed as inhibitors; Q6W5P4; CHO-NPSR cells, cAMP TR-FRET, antagonist mode; 1% of 220,000 active; AID 1461, 2008; also: % is scaled to controls: 0 for no effect and ±100 for the full control effect; nearly all actives have a fitted effect of over 50% in size
Target sequence (Q6W5P4 whole entry, looked up): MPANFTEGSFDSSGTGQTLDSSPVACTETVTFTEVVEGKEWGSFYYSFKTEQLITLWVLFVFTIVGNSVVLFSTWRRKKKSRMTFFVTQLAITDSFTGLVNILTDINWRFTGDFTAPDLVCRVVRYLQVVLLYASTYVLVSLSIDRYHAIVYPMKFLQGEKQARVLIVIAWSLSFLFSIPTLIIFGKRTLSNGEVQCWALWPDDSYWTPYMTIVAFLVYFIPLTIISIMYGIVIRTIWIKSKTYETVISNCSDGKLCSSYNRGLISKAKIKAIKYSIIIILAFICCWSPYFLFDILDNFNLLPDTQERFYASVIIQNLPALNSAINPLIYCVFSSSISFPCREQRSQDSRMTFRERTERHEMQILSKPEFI
ERK EGF block: qHTS Assay for Inhibitors of the ERK Signaling Pathway using a Homogeneous Screening Assay; Stimulation with EGF | 0.41% of 130,000 active | Potency, µM (doses to about 11.5 µM), for inactives: top-dose activity change, negative = inhibition, most hits filed as inhibitors | HEK293-V1b, EGF-stimulated phospho-ERK AlphaScreen | AID 1454, 2008;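 also: plate controls were stimulated vehicle wells for no effect and unstimulated vehicle basal for full effect; nearly all actives have a fitted effect of over 55% in size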
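Readout: AlphaScreen signal for phosphorylated ERK in lysed HEK293 cells stably expressing V1b. Stimulus 25 nM EGF, 5 min, following 30 min compound exposure. Data scaled to DMSO basal and full EGF activation.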
An asterisk follows results filed as active; ? = inconclusive; · = no result shown; [ ] = another dose, or the depositor's remark. Calls follow the shape of the dose curve; as a rule, active = well fitted curve in the direction sought with a large enough effect; inconclusive = small, poorly fitted or top-dose-only effect, or another doubt; inactive = no such curve, though single readings can be large; an effect the other way counts as inactive or inconclusive. Potency is read from the fitted curve at half-maximal effect.

SMILES | IMPase Li inh | HTT ATP protect | HTT aggregate | NPSR antag | ERK EGF block
Cc1nc(C)n(CC(O)COc2ccc3cc(Br)ccc3c2)n1 (centres undefined) | -27%[38.3 µM] | -18% | 13µM* | -17%[46.1 µM] | ·
CC(C)(C)c1ccc(C(=O)NC(=S)Nc2nc3c(s2)CCCC3)cc1 | 5% | · | -23% | -19% | 8%
Cc1ccc2c(c1)-c1c(ssc1=S)C(C)(C)N2C(=O)CSC1=NCCS1 | 12% | 32%[10 µM] | 8% | -23%[46.1 µM] | ·
COc1ccc(/C=N/Nc2cc(C)nc(-n3nc(C)cc3C)n2)cc1 | 8% | -8%[10 µM] | 14µM* | ? | ?
C=CCc1cccc(/C=N/NC(=O)C(=O)Nc2ccc(C)cc2)c1O | 1% | · | · | 3% | -8%
COc1cc(/C=C/C(=O)c2cccs2)cc(OC)c1OC | -19% | ? | · | · | -7%
COC(=O)CCCCCc1ccc(C(C)=O)s1 | 10µM* | 14%[10 µM] | -4% | 13%[46.1 µM] | ·
COc1ccc(CCNS(=O)(=O)c2ccccc2)cc1OC | 1%[38.3 µM] | -3% | 3.5µM* | -6%[46.1 µM] | ·
Cc1cc(C)c(NC(=O)CSc2nc3ccc(N4C(=O)c5ccccc5C4=O)cc3s2)c(C)c1 | -10% | -6% | -8% | 10% | 3%
CC(C)(C)c1ccc(C2CC2C(=O)N/N=C\c2ccc[nH]2)cc1 (centres undefined) | 15% | -68%[10 µM] | 2.5µM* | 53% | 3%
Nc1nc2c(nc(Br)n2[C@@H]2O[C@H]3COP(=O)(O)O[C@@H]3[C@H]2O)c(=O)[nH]1 | · | -9%[1.9 µM] | · | · | ·
CCOC(=O)c1c(NC(=O)CSc2nc3cccnc3n2C)sc(C(C)=O)c1C | 13%[38.3 µM] | -28% | -23% | ? | ·
O=C(/C=C/c1c(C(=O)O)[nH]c2cc(Cl)cc(Cl)c12)Nc1ccccc1 | -3% | 4% | · | · | -9%
CN(C)c1ncc2nc(-c3ccc(F)cc3)c(=O)n(CCc3ccccc3)c2n1 | 10µM* | 1% | · | · | ·
COc1ccc(-c2nc(-c3ccccc3)c(-c3cc([N+](=O)[O-])ccc3C)[nH]2)cc1OC | 28%[38.3 µM] | -36% | -22% | 7.9µM* | ·
COC(=O)C1=C(C(=O)OC)[C@@H]2N(C)c3ccc(OC)cc3[C@@]23C[C@@H](C(=O)OC)N(S(=O)(=O)c2ccc(C(F)(F)F)cc2)C3=N1 | 1% | 13%[10 µM] | · | · | ·
Cc1cc(=O)oc2cc(OC(=O)CCN3C(=O)c4ccccc4C3=O)ccc12 | 8.9µM* | -15% | 0% | -14%[46.1 µM] | ·
O=C1C(=O)N(CCOCCO)C(c2ccccn2)/C1=C(\O)c1ccccc1 (centres undefined) | · | -15%[10 µM] | -7% | 15%[46.1 µM] | ·
O=C(CN1CCOCC1)n1c2ccccc2c2ccccc21 | -14%[38.3 µM] | -8%[10 µM] | 2.8µM* | -5%[46.1 µM] | ·
CCCc1c(C)nc2ccccc2c1SCCC#N | -5% | -41%[10 µM] | 3.2µM* | 2% | 3%
CNC(=O)c1cc2c(ccc3ccccc32)o1 | -7% | -49% | -1% | 16% | -2%
COc1ccc(C2C3C=CCC(c4cccc(-c5ccc(C)cc5)c4)C3C(=O)N2Cc2ccccc2)cc1Cl (centres undefined) | · | -47%[10 µM] | ? | 10µM* | 11%[57.5 µM]
Cc1noc(C)c1S(=O)(=O)N1CCc2nc(-c3ccccc3)c3c(c2C1)CO[C@@H](C)C3 | 7% | 1%[10 µM] | · | · | ·
O=C(CCl)Nc1ccc(-c2ccccc2)cc1 | 23% | -7% | 18µM* | -19% | 3%
COc1ccc(CCNCc2csc3nc4ccccc4n23)cc1OC | 1%[38.3 µM] | -18% | 7.1µM* | 11%[46.1 µM] | ·
O=C(NCCc1ccccc1)c1oc2ccccc2c1COc1ccccc1 | 12% | 37%[10 µM] | 14µM* | -35% | 4%
C/C(=N\NC(=O)COc1ccccc1-c1ccccc1)c1ccccn1 | 32% | 5%[10 µM] | 15% | 7.9µM* | 6%
Cc1csc2c(N3CCN(C(=O)Nc4ccccc4)CC3)ncnc12 | · | 24%[10 µM] | 14%[9.22 µM] | -2% | ?
Cc1ccc(C)c(S(=O)(=O)Nc2ccccc2C(=O)Nc2cc(C)on2)c1 | 1%[38.3 µM] | -65% | 10µM* | -15%[46.1 µM] | ·

Compound activity: PubChem BioAssay, National Center for Advancing Translational Sciences (NCATS)
